The structures appear in SMILES notation. Screen size: about 87,000 compounds; about 360 (0.41%) were called active. For the sample, actives were picked, then their nearest neighbours and some compounds at random. A number with no mark means an inactive call. No stated cut-off is given here; in the data, active means cytotoxicity above about 50%; inactive means the rest.

The nature of the experiment: cytotoxicity in HT1080 fibrosarcoma cells, cell-based, fluorescence readout (AID 620).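 Further: cells exposed to compound overnight then 4 h with Alamar Blue; 0% = vehicle DMSO and 100% = killing control.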 The settings on record: HT1080 viability, at 10 µM, active compounds read high.
With `Brc1ccc(C2=Nn3c(nnc3-c3n[nH]c4c3CCC4)SC2)cc1`, the cytotoxicity is 56.3% (active).

As for `COc1ccc(OC)c(Nc2nc(N)nc(-c3cc4ccccc4o3)n2)c1`, the cytotoxicity is 4.8%.

On to `O=C(NCC(c1cccs1)N1CCOCC1)c1ccco1` (stereo not drawn), for which the cytotoxicity is 9%.

Take `COC(=O)c1ccc2c(c1)C(C)(C)C(/C=C/c1ccc(OC)c(OC)c1OC)=[N+]2C`: the cytotoxicity was 64.8% (active).

Regarding `CCOc1ccc(-c2cnc(SCC(N)=O)nc2N)cc1`, the cytotoxicity is 3.8%.

In the case of `CC(C)Cn1c(=O)c2c(c3ccccc31)OC(C)C(=O)N2` (stereo not drawn), the cytotoxicity is -0.6%.

Consider `CCOC(=O)COc1cccc2c(=O)n(CC(=O)NCc3ccc4c(c3)OCO4)ccc12`, for which the cytotoxicity was 13.3%.

As to `COc1ccc(OCC(=O)Nc2nc3ccccc3[nH]2)cc1`, the cytotoxicity was -8.8%.

`COc1ccc(C2=Nn3c(nnc3-c3ccncc3)SC2)cc1`: the cytotoxicity is -6.8%.

Take `CCCCCCSC1=C(C#N)C(c2ccc(C)o2)CC(=O)N1` (stereo not drawn): the cytotoxicity is 29.7%.

For `COc1cc(C(=O)Nc2nnc(CC(=O)N3CCOCC3)s2)cc(OC)c1OC`, the cytotoxicity is -1%.

As for `CCC(C)[C@H](NC(=O)NCc1cccs1)C(=O)O` (stereo partly drawn), the cytotoxicity is 8.7%.

`COc1cc(CC(=O)NCc2ccc3c(c2)OCO3)cc(OC)c1OC`: the cytotoxicity is 3.1%.

Turning to `COc1ccc(-c2cc(-c3cccs3)c(C#N)c(SCC(=O)NCc3ccccc3)n2)cc1`, the cytotoxicity is -5.2%.

Consider `CCCC[C@@H]1C[C@H]1C(NC(=O)c1ccc(C(F)(F)F)cc1)c1ccc(C(=O)OC)cc1` (stereo partly drawn), for which the cytotoxicity is -11.3%.

For `COc1ccc(-c2n[nH]c(C)c2-c2ccc(Cl)cc2)c(O)c1`, the cytotoxicity is -10.8%.

For `CCc1ccc(NC(=O)c2ccccc2NC(=O)C2CCCO2)cc1` (stereo not drawn), the cytotoxicity is -5.7%.

Regarding `CCN(CC)c1ccc(-c2nn3c(-c4ccccc4OC)nnc3s2)cc1`, the cytotoxicity is 50.1% (active).

For `O=S(=O)(Nc1cccc2c1ccc1cccn12)c1cccs1`, the cytotoxicity was -4.6%.

For the compound `COc1ccc(C(=O)N2CCN(C(=O)c3cc(OC)c(OC)c(OC)c3)CC2)cc1`, the cytotoxicity was -0.7%.

For `COc1ccc(C2=NOC(C(=O)NCc3cccs3)C2)cc1OC` (stereo not drawn), the cytotoxicity is 59.8% (active).

Take `COc1nc(NCc2ccco2)nc(N2CCC(C)CC2)n1`: the cytotoxicity is -3.4%.

On to `Cc1cccc(NS(=O)(=O)Cc2ccccc2)n1`, for which the cytotoxicity is -2.7%.

For the compound `COc1cccc(Oc2cn[nH]c2-c2ccc(OC)cc2O)c1`, the cytotoxicity was 19.1%.

As for `COc1cc(NS(=O)(=O)c2cc(C)ccc2OC)c(OC)cc1Cl`, the cytotoxicity is -2.6%.

As for `CCOc1ccccc1NC(=O)N1CCC(c2nc3ccccc3[nH]2)CC1`, the cytotoxicity is 2.8%.

In the case of `COc1ccccc1NC(=O)c1oc2ccccc2c1NC(=O)c1cc(OC)c(OC)c(OC)c1`, the cytotoxicity is 50% (active).

Consider `CCOC(=O)c1[nH]c(C)c(C(=O)Nc2ccc(Cl)cc2)c1C`, for which the cytotoxicity was 0.6%.

Consider `COc1ccc(NC(=O)C(CC(C)C)NC(=O)c2ccccc2C)cn1` (stereo not drawn), for which the cytotoxicity was 0.6%.

As to `Cc1ccc(NC(=O)N(CCCN2CCOCC2)Cc2cc3cc4c(cc3[nH]c2=O)OCO4)cc1`, the cytotoxicity is -5.1%.

For `Cc1c(C(=O)OCc2ccccc2)[nH]c2c1C(=O)CC(c1ccco1)C2` (stereo not drawn), the cytotoxicity was 67.8% (active).

Regarding `O=C(NCc1ccc2c(c1)OCO2)c1ccc(CN2CCOCC2)cc1`, the cytotoxicity was -0.5%.

In the case of `COc1cc(NC(=O)COc2ccc(F)cc2)nc(OC)n1`, the cytotoxicity is 5%.

For the compound `Cc1ccc2c(c1)[C@H]1OCC[C@H]1[C@@H](c1ccncc1)N2`, the cytotoxicity is -2.2%.

Take `Cc1ncc(S(=O)(=O)c2ccc(Cl)cc2)c(-c2ccccc2)n1`: the cytotoxicity is 18.2%.

Take `CCOC(=O)c1ccccc1NS(=O)(=O)c1ccc(OCC)cc1`: the cytotoxicity is 55.2% (active).

For `NC(=O)c1nsc(C(=O)N(CC(=O)NCc2ccc3c(c2)OCO3)C2CCCCC2)c1N`, the cytotoxicity was -0.4%.

Regarding `CCCOC(=O)c1[nH]c2c(c1C)C(=O)CC(c1cccs1)C2` (stereo not drawn), the cytotoxicity was 66.7% (active).

As for `COc1ccccc1CNC(=O)C(=O)NCC1CCCO1` (stereo not drawn), the cytotoxicity is 0.9%.

Regarding `CC1(C(=O)NC2CCCC2)CCC(=O)N1Cc1ccc2c(c1)OCO2` (stereo not drawn), the cytotoxicity was 20.7%.

Consider `CCCC1=Nc2cc(C(=O)NCCCOC(C)C)ccc2Sc2ccccc21`, for which the cytotoxicity was 6.2%.

For `CC(=O)OC(Cn1ccnc1)c1ccccc1` (stereo not drawn), the cytotoxicity was 7.8%.

Consider `CCC1=Nc2cc(C(=O)NCCCOC)ccc2Sc2ccccc21`, for which the cytotoxicity is 68.1% (active).

`Fc1ccc(-c2cc3nc4c(c(N5CCOCC5)n3n2)CCCC4)cc1`: the cytotoxicity was -15.8%.

For `O=C(CSc1nnc(COc2ccc(Cl)cc2)o1)N1c2ccccc2CCc2ccccc21`, the cytotoxicity was 62.4% (active).

For `C[N+]1(CC(=O)Nc2ccc(F)cc2)CCN(C(=O)c2ccco2)CC1`, the cytotoxicity is 15.7%.

Consider `Cn1c(=O)c2c(nc(CN3CCN(c4ccccc4)CC3)n2CCN2CCOCC2)n(C)c1=O`, for which the cytotoxicity was 8.9%.

As to `CN1CCN(C2=C(Cl)C(=O)C(c3cnc(N4CCCCC4)s3)=C(Cl)C2=O)CC1`, the cytotoxicity is 37.1%.

Take `COc1ccc2nc(-c3ccccc3)[nH]c2c1`: the cytotoxicity is 28.2%.

For the compound `CCOCC(=O)Nc1ccccc1C(=O)OCC`, the cytotoxicity was -3.7%.

Turning to `COc1ccc(C2CC(=O)c3c(C)nc(N4CCN(Cc5ccccc5)CC4)nc3C2)cc1OC` (stereo not drawn), the cytotoxicity is -20.1%.

`Cc1noc(C)c1CSc1nc2ccccc2c(=O)n1-c1ccc(Cl)cc1`: the cytotoxicity is -2.7%.

`N#CC(c1ccccc1)c1ccc2c(C(F)(F)F)cc(C(F)(F)F)nc2n1` (stereo not drawn): the cytotoxicity is -4.8%.

On to `Cn1nnnc1Sc1ncnc2scc(-c3ccc(F)cc3)c12`, for which the cytotoxicity was 20%.

In the case of `COc1ccc(-c2cn3ccccc3n2)cc1OC`, the cytotoxicity was 14.9%.

Turning to `O=C(c1cnn2cccnc12)N1CCN(c2ccccc2)CC1`, the cytotoxicity is 6.5%.

For `Cc1cc(NC(=O)CSc2nnc(-c3cccnc3)n2C)no1`, the cytotoxicity was -4.9%.

For `Cc1ccc2c(c1)c(=O)c1c3n2CCN(C(=O)CCl)C3CC1` (stereo not drawn), the cytotoxicity is 102% (active).

As for `Cc1nnc(N2C(=O)C(O)=C(C(=O)c3ccco3)C2c2ccc(C(C)C)cc2)s1` (stereo not drawn), the cytotoxicity is -3.4%.

Consider `N#CC1=C(N)Oc2cc(O)ccc2C1c1ccccc1` (stereo not drawn), for which the cytotoxicity is -0.8%.

Turning to `O=C(O)CCn1c(=O)c2ccccc2c2ccccc2c1=O`, the cytotoxicity is 2%.

In the case of `CC(=O)c1ccc(NC(=O)c2ccn[nH]2)cc1`, the cytotoxicity was -0.3%.

As to `CCOC(=O)c1[nH]c(C)c(C(=O)Nc2ccc(C)cc2C)c1C`, the cytotoxicity is 52.7% (active).

As to `COc1ccc([C@@H]2Sc3ccccc3N(CCN(C)C)C(=O)[C@@H]2OC(C)=O)cc1`, the cytotoxicity is 31.1%.

In the case of `CCC(=O)Nc1nonc1-c1nc2ccccc2n1Cc1cccc2ccccc12`, the cytotoxicity was 56.3% (active).

As for `CCOC(=O)c1[nH]c(C)c(C(=O)OCC(=O)N2CCc3ccccc32)c1C`, the cytotoxicity was 6.7%.

In the case of `Cc1cc(C)c(C#N)c(SCC(=O)Nc2ccc3c(c2)OCO3)n1`, the cytotoxicity is -1.7%.

In the case of `CCNC(=O)COc1ccc(S(=O)(=O)Nc2ccccc2)cc1`, the cytotoxicity is 2.5%.

`COC(=O)Nc1ccc(S(=O)(=O)N2CCCc3ccccc32)cc1`: the cytotoxicity is 53% (active).

Take `CCn1c(CC(=O)Nc2ccc(C)c(Cl)c2)nnc1SCC(=O)Nc1nc(C)cs1`: the cytotoxicity is -12.9%.

As for `COC1(OC)N=C(N)C2(C#N)C(c3cccc(Oc4ccccc4)c3)C12C#N` (stereo not drawn), the cytotoxicity was 0.4%.

Regarding `CCOc1ccc(N(CC(=O)NC(C)(C)C)S(=O)(=O)c2c(C)noc2C)cc1`, the cytotoxicity was -10.4%.

As for `COc1ccc(CC(=O)NC2CCN(CC(=O)Nc3ccc4c(c3)OCCO4)CC2)cc1OC`, the cytotoxicity was -8.3%.

As for `COc1ccccc1NC(=O)c1oc2ccccc2c1NC(=O)c1ccco1`, the cytotoxicity was 0.3%.

In the case of `O=C(CSc1nc2c(c(=O)n1-c1ccc(Cl)cc1)SCC2)N1CCCC1`, the cytotoxicity was -1.5%.

`CCOCCOC(=O)c1[nH]c2c(c1C)C(=O)CC(c1ccc(N(C)C)cc1)C2` (stereo not drawn): the cytotoxicity was -3.6%.

For `Cc1cc(C(=O)CSc2nnc(-c3cccs3)n2Cc2ccccc2)c(C)n1C`, the cytotoxicity is 4.7%.

In the case of `Cc1cc(C)cc(C(=O)N2CC(=O)Nc3ccccc32)c1`, the cytotoxicity is 63.6% (active).

Regarding `CCSc1nnc(NC(=O)c2cccc(OCc3c(C)noc3C)c2)s1`, the cytotoxicity was -11.1%.

Turning to `COc1cc(/C=N/Nc2nc3ccccc3o2)cc(OC)c1O`, the cytotoxicity is 17.8%.

For the compound `Oc1ccc(CN2CCc3ccccc3C2)c2cccnc12`, the cytotoxicity was 33.5%.

Consider `Cn1c(SCC(=O)NCCNC(=O)CSc2nnc(C(F)(F)F)n2C)nnc1C(F)(F)F`, for which the cytotoxicity was 5.9%.

On to `N#CC1=C(N)Oc2cc(O)ccc2C1c1ccncc1` (stereo not drawn), for which the cytotoxicity was -6.2%.

In the case of `CN(C)c1ccc(-c2nn3c(-c4ccc(Cl)cc4)nnc3s2)cc1`, the cytotoxicity is -10.2%.

For the compound `CC1=CC(C)(C)N(C(=O)c2ccccc2)c2ccc(C)cc21`, the cytotoxicity was -8.8%.

Turning to `CC(=O)N(Cc1ccc(F)cc1)C1=C(NCc2ccccc2)C(=O)c2ccccc2C1=O`, the cytotoxicity is 92.6% (active).

On to `CCOC(=O)CSC1=C(C#N)C(c2ccccc2OC)CC(=O)N1` (stereo not drawn), for which the cytotoxicity was -1%.

Turning to `COC(=O)C1=C(C)Nc2nnnn2C1c1cccnc1` (stereo not drawn), the cytotoxicity was 10%.

With `CCC(C(=O)NC1CCCC1)N(Cc1cccs1)C(=O)Cn1nnc(-c2ccc(OC)c(OC)c2)n1` (stereo not drawn), the cytotoxicity is -0.6%.

Consider `COc1ccc(OCc2nc3ccccc3[nH]2)cc1`, for which the cytotoxicity was 5.1%.

Consider `COC(=O)c1ccc(NC(=O)CSc2nncn2C)cc1`, for which the cytotoxicity was 3.9%.

Regarding `Nc1nc(SCc2ccc(Cl)cc2)[nH]c(=O)c1-c1ccccc1`, the cytotoxicity was 1.6%.

Regarding `COC(=O)c1c(N)sc(C(C)=O)c1C`, the cytotoxicity was -8.8%.

For the compound `CC(=O)c1cccc(NC(=O)c2cc3ccccn3n2)c1`, the cytotoxicity was 6.1%.

As to `COc1cccc(NC(=O)CC2C(=O)NC3CCCCC3N2C(=O)c2ccc(F)cc2)c1` (stereo not drawn), the cytotoxicity was -16.2%.

`CN(C)CCCN1c2ccccc2Sc2ccc(C(F)(F)F)cc21`: the cytotoxicity was 54% (active).

With `CC(C)CCn1c(N)c(S(=O)(=O)c2cccs2)c2nc3ccccc3nc21`, the cytotoxicity is 57% (active).

Turning to `CC1(C)CC2CC(C)(CN2C(=O)Cc2ccccc2)C1` (stereo not drawn), the cytotoxicity was -25%.

(Values after PubChem BioAssay AID620 (Sanford-Burnham Center for Chemical Genomics, 2007).)
